According to PubChem BioAssay (NCATS):
Inconclusive results are not listed. Where a call stands in place of a potency, no number is given. Activity calls are given as the source filed them. The call rests on the fitted dose curve; in most records, active means well fitted cell-killing curve with a large enough effect; inconclusive means small, poorly fitted or top-dose-only effect, or effect the other way; inactive means no such curve, though single readings can be large or run the other way.

Test: Quantitative High-Throughput drug screen in 47 multiple myeloma cell lines against the NCATS MIPE library collection: Karpas25_ECACC cell viability assay (AID 1918968; further: nearly all actives have a fitted effect of over 35% in size)
Conditions: Karpas25 myeloma viability, CellTiter-Glo ATP, 48 h; series mostly up to 45.8 µM
Text: PI: Beverly A. Mock Ph.D.
Laboratory of Cancer Biology and Genetics,
Center for Cancer Research, National Cancer Institute,
National Institute of Health, Bethesda, Maryland
Drug resistance and disease progression are common in multiple myeloma (MM) patients, underscoring the need for new therapeutic combinations. […] We hypothesized that effective combinations would reduce MYC expression and enhance p16 activity. […] These preclinical data identify potentially useful drug combinations for evaluation in drug-resistant MM and reveal potential mechanisms of combined drug sensitivity.
Described herein is the primary MIPE qHTS used to cherrypick compounds. Validated compounds were then further tested for potential synergistic activiy.
[1] Peat TJ, Gaikwad SM, Dubois W, Gyabaah-Kessie N, Zhang S, Gorjifard S, Phyo Z, Andres M, Hughitt VK, Simpson RM, Miller MA, Girvin AT, Taylor A, Williams D, D'Antonio N, Zhang Y, Rajagopalan A, Flietner E, Wilson K, Zhang X, Shinn P, Klumpp-Thomas C, McKnight C, Itkin Z, Chen L, Kazandijian D, Zhang J, Michalowski AM, Simmons JK, Keats J, Thomas CJ, Mock BA. Drug combinations identified by high-throughput screening promote cell cycle transition and upregulate Smad pathways in myeloma. Cancer Lett. 2023 Aug 1;568:216284. doi: 10.1016/j.canlet.2023.216284. Epub 2023 Jun 24. PMID: 37356470; PMCID: PMC10408729.
SEQUENCE No. (e.g., 1, 2, 3, etc.); […] (e.g., Cells, Incubation, Reagent, etc.); VALUE and DESCRIPTION.
1; Cells; 5 uL; white, solid bottom 1536-well Greiner assay plate.
2; Compounds; 23 nL; Kalypsis pin tool (Wako USA) equipped with a 1536-well pin head to transfer to the assay plates.
3; Incubation; 48 hours; 37C incubation.
4; Reagent;5uL; CellTiter Glo (Promega).
5; Detector; 425V; Luminescence; Viewlux PerkinElmer.
NOTES (numbers refer to Sequence numbers above)
1. The cell-based screening methods employed in this study were like those previously published. Briefly, the corresponding myeloma cell lines were screened in 1,536-well plates with 500 cells, 5-uL per well for inhibition of cell viability (assessed by measuring ATP levels with CellTiterGlo).
2. NCATS MIPE 4.0 library of approved and investigational drugs were added using the Kalypsis pin tool. Wells treated with DMSO only for 100% viability and media only wells for 0% viability were used as controls.
3. The assay plates were covered and incubated for 48 hours in a 37C, 5% CO2 incubator with controlled humidity.
4. After 48 hours, CellTilter-GloTM luminescent substrate mix (Promega) reagent was added to the assay plate and plates we incubated for 5 min at room temperature.
5. Signal was measured as median relative luminescence units on a ViewLux (PerkinElmer) multiplate reader.
[1] Heske CM, Davis MI, Baumgart JT, Wilson K, Gormally MV, Chen L, Zhang X, Ceribelli M, Duveau DY, Guha R, Ferrer M, Arnaldez FI, Ji J, Tran HL, Zhang Y, Mendoza A, Helman LJ, Thomas CJ. Matrix Screen Identifies Synergistic Combination of PARP Inhibitors and Nicotinamide Phosphoribosyltransferase (NAMPT) Inhibitors in Ewing Sarcoma. Clin Cancer Res. 2017 Dec 1;23(23):7301-7311. doi: 10.1158/1078-0432.CCR-17-1121. Epub 2017 Sep 12. PMID: 28899971; PMCID: PMC6636827.
Potency means the concentration at half of the fitted maximal effect.

| SMILES | Potency |
| --- | --- |
| S=P(N1CC1)(N1CC1)N1CC1 | inactive |
| CC(C)(C)C(=O)OCOP(=O)(COCCn1cnc2c(N)ncnc21)OCOC(=O)C(C)(C)C | 1.66 µM (active) |
| O=C(O)CSCC(=O)NC1CCSC1=O (stereo not given) | inactive |
| O=C(O)c1ccc(-n2nc(-c3ccccc3O)nc2-c2ccccc2O)cc1 | 16.6 µM (active) |
| NC(=O)c1ccc2[nH]ccc2c1 | inactive |
| Cc1oc(=O)oc1CN1CCN(c2cc3c(cc2F)c(=O)c(C(=O)O)c2n3C(C)S2)CC1 (stereo not given) | inactive |
| CC(C)(C)NC(=O)[C@H]1CC[C@H]2[C@@H]3CC[C@H]4NC(=O)C=C[C@]4(C)[C@H]3CC[C@]12C | 0.662 µM (active) |
| O=c1cc(O)c(Cl)c[nH]1 | inactive |
| CCOc1cc(N)c(Cl)cc1C(=O)NCC1CN(Cc2ccc(F)cc2)CCO1 (stereo not given) | inactive |
| NC1(c2ccc(-c3nc4ccn5c(=O)[nH]nc5c4cc3-c3ccccc3)cc2)CCC1 | 5.26 µM (active) |
| CCOC(=O)[C@H](CCc1ccccc1)N[C@H]1CS[C@H](c2cccs2)CN(CC(=O)O)C1=O | 5.9 µM (active) |
| COc1cc2nc(N3CCCN(C)CC3)nc(NC3CCN(Cc4ccccc4)CC3)c2cc1OC | 5.26 µM (active) |
| CCN1CCCC1CNC(=O)c1cc(S(N)(=O)=O)ccc1OC (stereo not given) | 2.09 µM (active) |
| COc1ccccc1OCC(O)COC(N)=O (stereo not given) | inactive |
| Cc1onc(-c2ccccc2Cl)c1C(=O)N[C@@H]1C(=O)N2[C@@H]1SC(C)(C)[C@@H]2C(=O)O | inactive |
| CC1CC2C3CCC4=CC(=O)C=C[C@]4(C)[C@@]3(F)[C@@H](O)C[C@]2(C)[C@@]1(O)C(=O)CO (stereo not given in full) | 0.209 µM (active) |
| COc1ccc(-c2ccc3cc(C(=O)O)ccc3c2)cc1C12CC3CC(CC(C3)C1)C2 | inactive |
| CCn1cc(C(=O)O)c(=O)c2cc(F)c(N3CCN(C)CC3)cc21 | inactive |
| OC(Cn1cncn1)(Cn1cncn1)c1ccc(F)cc1F | inactive |
| CC(C(=O)O)c1ccc2c(c1)CC(=O)c1ccccc1S2 (stereo not given) | 18.7 µM (active) |

| SMILES | Potency |
| --- | --- |
| NC(=O)c1cccc(N)c1 | inactive |
| N[C@@H](Cc1ccc(O)c(O)c1)C(=O)O | inactive |
| Nc1[nH]c(=O)ncc1F | inactive |
| CC(=O)CC(c1ccccc1)c1c(O)c2ccccc2oc1=O (stereo not given) | inactive |
| CCOC(=O)[C@H](CCc1ccccc1)N[C@H]1CCc2ccccc2N(CC(=O)O)C1=O | 20.9 µM (active) |
| NC(=O)N1c2ccccc2CC(=O)c2ccccc21 | inactive |
| CS(=O)(=O)c1ccc([C@@H](O)[C@@H](CO)NC(=O)C(Cl)Cl)cc1 | 16.6 µM (active) |
| CC1=C(C(=O)O)N2C(=O)[C@@H](NC(=O)C(N)c3ccccc3)[C@H]2SC1 (stereo not given in full) | inactive |
| COC(=O)Nc1nc2ccc(S(=O)c3ccccc3)cc2[nH]1 (stereo not given) | 16.6 µM (active) |
| C1CCC(C(CC2CCCCN2)C2CCCCC2)CC1 (stereo not given) | 8.33 µM (active) |
| CN(CCOc1ccc(CC2SC(=O)NC2=O)cc1)c1ccccn1 (stereo not given) | inactive |
| COc1cc2c(Nc3ccc(Br)cc3F)ncnc2cc1OCC1CCN(C)CC1 | 8.33 µM (active) |
| CC(=O)Oc1ccccc1C(=O)Nc1ncc([N+](=O)[O-])s1 | 8.55 µM (active) |
| COc1ccc2c(c1)c(CC(=O)OCC(=O)O)c(C)n2C(=O)c1ccc(Cl)cc1 | inactive |
| CCOC(=O)c1ccc(OC(=O)CCCCCN=C(N)N)cc1 | inactive |
| COCCCOc1cc(C[C@@H](C[C@H](N)[C@@H](O)C[C@H](C(=O)NCC(C)(C)C(N)=O)C(C)C)C(C)C)ccc1OC | 1.87 µM (active) |
| CCCCS(=N)(=O)CCC(N)C(=O)O (stereo not given) | inactive |
| CCCCCCNC(=O)n1cc(F)c(=O)[nH]c1=O | 7.43 µM (active) |
| CCc1c2c(nc3ccc(OC(=O)N4CCC(N5CCCCC5)CC4)cc13)-c1cc3c(c(=O)n1C2)COC(=O)[C@]3(O)CC | 2.64 µM (active) |
| Cc1nnc(C(=O)NC(C)(C)c2nc(C(=O)NCc3ccc(F)cc3)c(O)c(=O)n2C)o1 | inactive |
